Experimental data: the supplement of paper PMC8047044

What was measured:
[1] = test system: Neuro-2a; experiment: neurite formation score, plate-normalized to DMSO control mean 5.04 (score (0-8 scale)); higher = more or longer neurites; settings: 1 µM
Protocol: (§1)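 Neuro-2a mouse neuroblastoma cells in PLL-coated 96-well plates were pre-treated for 1 h in DMEM(+) with each kinase inhibitor at 1 µM, then switched to serum-free DMEM(-) with inhibitor to induce neurite outgrowth and fixed about 2-3 h later. Three blinded observers scored neurite formation from 0 (no neurites) to 8 (long neurites on almost all cells).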

[2] = test system: Neuro-2a; experiment: as above; settings: 0.1 µM
Protocol: as §1, with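 “at 0.1” for “at 1”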

| Structure (SMILES) | neurite formation score [1] | neurite formation score [2] |
| --- | --- | --- |
| Cc1ccc(C(=O)Nc2ccc(CN3CCN(C)CC3)c(C(F)(F)F)c2)cc1C#Cc1cnc2[nH]ncc2c1 | 0.626 | 2.58 |
| Nc1cc(C(F)(F)F)c(-c2cc(N3CCOCC3)nc(N3CCOCC3)n2)cn1 | 5.24 | 2.71 |
| NC1(C(=O)N[C@@H](CCO)c2ccc(Cl)cc2)CCN(c2ncnc3[nH]ccc23)CC1 | 5.57 | 5.38 |
| Cc1[nH]c2ccccc2c1C1=C(NCCc2ccc(F)cc2)C(=O)N(C)C1=O | 4.54 | 2.42 |
| COC(=O)Nc1nc2cc(C(=O)c3cccs3)ccc2[nH]1 [Nocodazole] | 1.29 | 1.58 |
| Nc1nc(N)c(N=O)c(OCC2CCCCC2)n1 | 4.57 | 4.71 |
| O=C1NC(=O)C(c2ccccc2[N+](=O)[O-])=C1Nc1ccc(O)c(Cl)c1 | 3.9 | 5.21 |
| C=CC(=O)Nc1cccc(Oc2nc(Nc3ccc(N4CCN(C)CC4)cc3OC)ncc2Cl)c1 | 4.24 | 4.04 |
| Cc1c[nH]c(/C=C2\C(=O)Nc3ccccc32)c1CCC(=O)O | 6.02 | 5.92 |
| O=c1oc2c(O)c(O)cc3c(=O)oc4c(O)c(O)cc1c4c23 [Ellagic acid] | 4.47 | 4.42 |
| COc1ccc2c(c1)c(C1=C(c3c[nH]c4ccccc34)C(=O)NC1=O)cn2CCCN(C)C | 5.24 | 5.54 |
| FC(F)c1nc2ccccc2n1-c1nc(N2CCOCC2)nc(N2CCOCC2)n1 | 4.24 | 4.21 |
| CCN1CCN(Cc2ccc(NC(=O)Nc3ccc(Oc4cc(NC)ncn4)cc3)cc2C(F)(F)F)CC1 | 4.57 | 2.04 |
| Cc1[nH]c(/C=C2\C(=O)Nc3ccc(S(=O)(=O)N(C)c4cccc(Cl)c4)cc32)c(C)c1C(=O)N1CCN(C)CC1 | 3.57 | 5.04 |
